According to the supplement of paper PMC8728848:
The sample as a whole holds a higher share of the strongest signals than the screen did.

Tests used:
Experiment in all cases: glycan array binding signal (z-score within array); higher = stronger binding
Conditions in all cases: glycan notation: IUPAC condensed, linker removed
[1] = test system: Gal3S6S(b1-4)GlcNAc6S
Outline: (§1)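 Negative Z-scores can be read as non-binding. The Z-score is calculated within each array and then averaged across arrays of one protein sequence at different concentrations or buffers and across linkers. Arrays, 3228 in all, were curated from the Consortium for Functional Glycomics database and kept only where the protein sequence was available.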

[2] = test system: Gal3S4S(b1-4)GlcNAc
Outline: as §1

[3] = test system: Gal6S(b1-4)GlcNAc6S
Outline: as §1

[4] = test system: Gal6S(b1-3)GlcNAc
Outline: as §1

[5] = test system: Gal6S(b1-4)GlcNAc
Outline: as §1

[6] = test system: Gal6P(b1-4)GlcNAc
Outline: as §1

[7] = test system: Gal6S(b1-3)GlcNAc6S
Outline: as §1

[8] = test system: Gal6S(b1-4)Glc6S
Outline: as §1

[9] = test system: Gal6S(b1-4)Glc
Outline: as §1

[10] = test system: Gal4S6S(b1-4)GlcNAc
Outline: as §1

LcI (Legionella pneumophila)
glycan array binding signal (z-score) [1]: -0.439

AgI/IIC123-GFP (Streptococcus mutans)
glycan array binding signal (z-score) [2]: -0.466

Wza (Escherichia coli), P0A930
glycan array binding signal (z-score) [3]: 0.571

SpGH101 (Streptococcus pneumoniae), Q8DR60
glycan array binding signal (z-score) [4]: -0.229

BambL (Burhholderia ambifaria), Q0B4G1
glycan array binding signal (z-score) [5]: -0.314

Epa22
glycan array binding signal (z-score) [2]: -0.476 | glycan array binding signal (z-score) [6]: -0.491 | glycan array binding signal (z-score) [7]: 2.55 | glycan array binding signal (z-score) [4]: 1.89 | glycan array binding signal (z-score) [8]: 7.08 | glycan array binding signal (z-score) [3]: 12.6 | glycan array binding signal (z-score) [9]: 1.51

AgI/II Vhelical-GFP (Streptococcus mutans)
glycan array binding signal (z-score) [1]: 1.08 | glycan array binding signal (z-score) [3]: 2.17

SiiE (Salmonella typhimurium), A0A0H3NVH0
glycan array binding signal (z-score) [10]: -0.799
